Reference: PubChem BioAssay (EPA / NIEHS)
Calls of active or inactive are those of the source. Rule for the calls: active = hit-call score of the fitted dose curve at least 0.9, where 1 is the maximum; inactive = score below 0.9.

Legend:
Details in all cases: mRNA level, 48 h; actives raise or lower the signal
[1] = read-out: Glutamate-cysteine ligase catalytic (GCLC), GCLC (gene 2729); assay: LTEA_HepaRG_GCLC: Life Technologies and Expression Analysis (LTEA) Assay for Glutamate-cysteine ligase catalytic (GCLC) using HepaRG (AID 2283498)
Summary of the method: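 Differentiated human HepaRG cells, plated 48 h then switched to serum-free induction medium, were exposed in duplicate for 48 h to 8 half-log concentrations topping at 100 uM in 0.5% DMSO. GCLC mRNA was quantified by qRT-PCR against ACTB, GAPDH and POLR2A.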

[2] = read-out: growth arrest and DNA damage 45 (GADD45G), GADD45G (gene 10912); assay: LTEA_HepaRG_GADD45G: Life Technologies and Expression Analysis (LTEA) Assay for growth arrest and DNA damage 45 (GADD45G) using HepaRG (AID 2283499)
Summary of the method: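 Human hepatic HepaRG line treated 48 h with chemicals (eight concentrations, half-log steps from 100 uM); transcript induction or repression of GADD45G scored by qRT-PCR versus DMSO vehicle.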

[3] = read-out: Glutamate-cysteine ligase regulatory (GCLM), GCLM (gene 2730); assay: LTEA_HepaRG_GCLM: Life Technologies and Expression Analysis (LTEA) Assay for Glutamate-cysteine ligase regulatory (GCLM) using HepaRG (AID 2283500)
Summary of the method: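 Human liver HepaRG cultures receive test chemicals for 48 hours at up to 100 uM in 0.5% DMSO. GCLM expression is measured by qRT-PCR and analysed for increases or decreases against vehicle.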

[4] = read-out: Glutathione S-transferase M3 (GSTM3), GSTM3 (gene 2947); assay: LTEA_HepaRG_GSTM3: Life Technologies and Expression Analysis (LTEA) Assay for Glutathione S-transferase M3 (GSTM3) using HepaRG (AID 2283501)
Summary of the method: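 Changes in GSTM3 expression, an oxidative-stress marker, were scored by bidirectional curve fitting against 0.5% DMSO vehicle. Human HepaRG cultures received chemicals for 48 h in duplicate, highest concentration 100 uM with half-log dilutions.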

[5] = read-out: Heat shock 70 kDa protein 1 (HSPA1A), gene 3303; assay: LTEA_HepaRG_HSPA1A: Life Technologies and Expression Analysis (LTEA) Assay for Heat shock 70 kDa protein 1 (HSPA1A) using HepaRG (AID 2283502)
Summary of the method: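 HSPA1A induction in human HepaRG liver cells is measured after 48 h of chemical treatment (100 uM maximum, 0.5% DMSO vehicle). Expression comes from qRT-PCR normalized to endogenous controls.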

[6] = read-out: 3-Hydroxy-3-Methylglutaryl-CoA Synthase 2 (HMGCS2), HMGCS2 (gene 3158); assay: LTEA_HepaRG_HMGCS2: Life Technologies and Expression Analysis (LTEA) Assay for 3-Hydroxy-3-Methylglutaryl-CoA Synthase 2 (HMGCS2) using HepaRG (AID 2283504)
Summary of the method: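 Expression of HMGCS2 in human HepaRG liver cells is measured by qRT-PCR 48 h after dosing (highest 100 uM, half-log series, 0.5% DMSO). Values come from bidirectional concentration-response fitting with DMSO as baseline.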

[7] = read-out: HGF (gene 3082); assay: LTEA_HepaRG_HGF: Life Technologies and Expression Analysis (LTEA) Assay for Hepatocyte Growth Facto (HGF) using HepaRG (AID 2283505)
Summary of the method: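 Gain or loss of HGF mRNA in human HepaRG liver cells after 48 h chemical exposure; eight concentrations up to 100 uM with 0.5% DMSO vehicle, quantified by TaqMan qRT-PCR.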

[8] = read-out: Insulin Like Growth Factor 1 (IGF1), IGF1 (gene 3479); assay: LTEA_HepaRG_IGF1: Life Technologies and Expression Analysis (LTEA) Assay for Insulin Like Growth Factor 1 (IGF1) using HepaRG (AID 2283506)
Summary of the method: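 Using human HepaRG liver cells, IGF1 transcript induction or suppression is measured 48 h after dosing across eight concentrations capped at 100 uM. Values derive from bidirectional concentration-response fitting with DMSO as baseline.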

[9] = read-out: Intercellular Adhesion Molecule 1 (ICAM1), ICAM1 (gene 3383); assay: LTEA_HepaRG_ICAM1: Life Technologies and Expression Analysis (LTEA) Assay for Intercellular Adhesion Molecule 1 (ICAM1) using HepaRG (AID 2283507)
Summary of the method: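 Gain or loss of transcript in HepaRG hepatic cells is quantified by qRT-PCR after 48 h chemical exposure (up to 100 uM, half-log steps), with DMSO as baseline.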

[10] = read-out: Insulin-like growth factor-binding protein 1 (IGFBP1), IGFBP1 (gene 3484); assay: LTEA_HepaRG_IGFBP1: Life Technologies and Expression Analysis (LTEA) Assay for Insulin-like growth factor-binding protein 1 (IGFBP1) using HepaRG (AID 2283508)
Summary of the method: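 mRNA induction or loss was quantified by qRT-PCR after 48 h chemical exposure of human HepaRG cells, with 0.5% DMSO as vehicle and baseline. Concentration-response over eight points up to 100 uM.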

[11] = read-out: Interleukin 6 Receptor (IL6R), IL6R (gene 3570); assay: LTEA_HepaRG_IL6R: Life Technologies and Expression Analysis (LTEA) Assay for Interleukin 6 Receptor (IL6R) using HepaRG (AID 2283510);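 for AC50: TaqMan qRT-PCR signal normalized to ACTB GAPDH and POLR2A housekeeping genes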
Summary of the method: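 Concentration-response in human liver HepaRG cells: eight concentrations from 100 uM downward by half-logs, 48 h exposure, 0.5% DMSO vehicle. IL6R mRNA change measured by qRT-PCR and fitted in both directions relative to vehicle.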

[12] = read-out: Potassium channel subfamily K member 1 (KCNK1), KCNK1 (gene 3775); assay: LTEA_HepaRG_KCNK1: Life Technologies and Expression Analysis (LTEA) Assay for Potassium channel subfamily K member 1 (KCNK1) using HepaRG (AID 2283511)
Summary of the method: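 Differentiated human HepaRG cells in serum-free induction medium were exposed in duplicate for 48 h to 8 half-log concentrations up to 100 uM in 0.5% DMSO. KCNK1 mRNA was measured by TaqMan qRT-PCR, normalized to ACTB, GAPDH and POLR2A, and fitted bidirectionally versus DMSO.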

[13] = read-out: Keratin 19 (KRT19), KRT19 (gene 3880); assay: LTEA_HepaRG_KRT19: Life Technologies and Expression Analysis (LTEA) Assay for Keratin 19 (KRT19) using HepaRG (AID 2283512)
Summary of the method: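 Gene-expression endpoint in the human liver line HepaRG after 48 h exposure to up to 100 uM test chemical with 0.5% DMSO vehicle; KRT19 mRNA by qRT-PCR, analyzed bidirectionally versus DMSO.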

[14] = read-out: JUN Transcription Factor, JUN (gene 3725); assay: LTEA_HepaRG_JUN: Life Technologies and Expression Analysis (LTEA) Assay for JUN Transcription Factor using HepaRG (AID 2283513)
Summary of the method: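 Human HepaRG liver cells receive test chemicals in 0.5% DMSO for 48 h across an eight-point range topping at 100 uM. Expression changes in JUN are scored in both directions against the DMSO vehicle.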

[15] = read-out: Lipase C (LIPC), LIPC (gene 3990); assay: LTEA_HepaRG_LIPC: Life Technologies and Expression Analysis (LTEA) Assay for Lipase C (LIPC) using HepaRG (AID 2283514)
Summary of the method: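 Differentiated human HepaRG cells in serum-free induction medium were exposed in duplicate for 48 h to eight concentrations (top 100 uM, half-log steps, 0.5% DMSO). LIPC mRNA was quantified by TaqMan qRT-PCR, normalized to ACTB, GAPDH and POLR2A, with bidirectional fitting versus DMSO.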

[16] = read-out: MicroRNA 122 (MIR122), gene 406906; assay: LTEA_HepaRG_MIR122: Life Technologies and Expression Analysis (LTEA) Assay for MicroRNA 122 (MIR122) using HepaRG (AID 2283516); note: the transcript read is the microRNA miR-122
Summary of the method: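 HepaRG, 48 h exposure, 8-pt half-log from 100 uM, 0.5% DMSO; TaqMan qRT-PCR; bidirectional fit vs DMSO.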

[17] = read-out: matrix metalloproteinase-10 (MMP10), MMP10 (gene 4319); assay: LTEA_HepaRG_MMP10: Life Technologies and Expression Analysis (LTEA) Assay for matrix metalloproteinase-10 (MMP10) using HepaRG (AID 2283517)
Summary of the method: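 HepaRG, collagen I, ~100,000 cells/well; serum-free induction medium; 48 h exposure, duplicate, 8-pt half-log to 100 uM, 0.5% DMSO. Readout: TaqMan qRT-PCR, normalized to ACTB/GAPDH/POLR2A; bidirectional fit vs DMSO.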

[18] = read-out: Hypoxia-inducible factor 1-alpha (Homo sapiens) (UniProt Q16665); assay: LTEA_HepaRG_HIF1A: Life Technologies and Expression Analysis (LTEA) Assay for Hypoxia-inducible factor 1 (HIF1A) Trancription factor using HepaRG (AID 2283503)
Summary of the method: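 HepaRG, 48 h exposure, 8-pt half-log series from 100 uM, 0.5% DMSO vehicle, duplicates. Readout: HIF1A transcript by qRT-PCR (Fluidigm array), housekeeping-normalised. Bidirectional curve fit vs DMSO baseline.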

[19] = read-out: Lipoprotein lipase (LPL), LPL (gene 4023); assay: LTEA_HepaRG_LPL: Life Technologies and Expression Analysis (LTEA) Assay for Lipoprotein lipase (LPL) using HepaRG (AID 2283515)
Summary of the method: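 Differentiated human HepaRG cells in serum-free induction medium were exposed in duplicate for 48 h to eight half-log concentrations (top 100 uM) in 0.5% DMSO. LPL mRNA was quantified by TaqMan qRT-PCR, normalized to ACTB, GAPDH and POLR2A.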

[20] = read-out: Interleukin 6 (IL6), IL6 (gene 3569); assay: LTEA_HepaRG_IL6: Life Technologies and Expression Analysis (LTEA) Assay for Interleukin 6 (IL6) using HepaRG (AID 2283509)
Summary of the method: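 Differentiated human HepaRG cells, plated 48 h then switched to serum-free induction medium, were exposed in duplicate for 48 h to eight half-log concentrations up to 100 uM in 0.5% DMSO. IL6 mRNA measured by qRT-PCR, normalized to ACTB/GAPDH/POLR2A.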

Measured: AC50

Sequence of Hypoxia-inducible factor 1-alpha (Homo sapiens) (Q16665 whole entry, looked up): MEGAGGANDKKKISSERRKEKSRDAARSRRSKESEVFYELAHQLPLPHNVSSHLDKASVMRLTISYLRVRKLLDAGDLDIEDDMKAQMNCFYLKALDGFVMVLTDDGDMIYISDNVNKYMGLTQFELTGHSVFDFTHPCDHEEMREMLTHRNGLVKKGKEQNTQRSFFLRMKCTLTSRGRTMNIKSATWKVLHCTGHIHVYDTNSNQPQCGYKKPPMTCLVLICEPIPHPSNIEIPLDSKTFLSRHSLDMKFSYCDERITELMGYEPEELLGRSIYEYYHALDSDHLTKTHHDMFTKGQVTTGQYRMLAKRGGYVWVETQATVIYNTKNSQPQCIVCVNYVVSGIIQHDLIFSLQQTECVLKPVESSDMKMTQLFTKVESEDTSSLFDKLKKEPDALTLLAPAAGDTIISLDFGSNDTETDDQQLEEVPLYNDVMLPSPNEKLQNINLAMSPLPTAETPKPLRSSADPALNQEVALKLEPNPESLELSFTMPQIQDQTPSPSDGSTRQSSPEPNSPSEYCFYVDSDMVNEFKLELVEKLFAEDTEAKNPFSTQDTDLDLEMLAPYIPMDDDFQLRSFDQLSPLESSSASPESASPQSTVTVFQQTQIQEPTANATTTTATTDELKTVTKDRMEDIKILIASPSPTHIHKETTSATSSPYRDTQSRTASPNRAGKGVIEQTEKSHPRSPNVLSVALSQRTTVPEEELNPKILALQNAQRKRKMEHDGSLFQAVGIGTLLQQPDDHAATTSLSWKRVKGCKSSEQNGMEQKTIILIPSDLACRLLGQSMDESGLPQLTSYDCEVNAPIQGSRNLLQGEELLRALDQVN

NC(=O)N(O)[C@@H]1COc2cc(OCc3ccccc3)ccc21
not listed: [18] | [19] | [20]
inactive: all other assays above

O=c1[nH]cnc2c1ncn2[C@H]1CC[C@@H](CO)O1
not listed: [5] | [20]
inactive: all other assays above

COS(C)(=O)=O
not listed: [5] | [20]
inactive: all other assays above

Cn1c(=O)c2[nH]cnc2n(C)c1=O
not listed: [5] | [9] | [10] | [18] | [19] | [20]
inactive: all other assays above

OCc1ccccc1
not listed: [5] | [19]
inactive: all other assays above

CCCCCCOC(=O)CC(CC(=O)OCCCCCC)(OC(=O)CCC)C(=O)OCCCCCC
not listed: [5] | [18] | [19] | [20]
inactive: all other assays above

CNC(C)=O
not listed: [4] | [18] | [19]
inactive: all other assays above

C=CCc1cc(S(=O)(=O)c2ccc(O)c(CC=C)c2)ccc1O
inactive: [2] | [3] | [9] | [12] | [14]
active: [1] 50 µM | [6] 86.3 µM | [7] 79.5 µM | [8] 83.5 µM | [10] 79.6 µM | [11] 75.9 µM | [13] 50 µM | [15] 84.9 µM | [16] 82 µM | [17] 93.2 µM

OC(CCl)CCl
not listed: [4] | [18]
inactive: all other assays above

Cc1nc(-c2ccccn2)ncc1C(=O)Nn1cc(C)c2cc(F)ccc21
active: [6] 66.8 µM | [7] 65.1 µM | [15] 50 µM | [16] 50 µM
not listed: [4] | [18] | [20]
inactive: all other assays above

CCCCCCCCN(C)C
not listed: [4] | [5] | [18] | [19] | [20]
inactive: all other assays above

CCOC(N)=O
not listed: [4] | [18] | [19]
inactive: all other assays above

CC(C)CC(C)O (configuration not stated)
not listed: [4] | [18] | [19]
inactive: all other assays above

COc1cc2c(c(OC)c1OC)-c1ccc(OC)c(=O)cc1[C@@H](NC(C)=O)CC2
active: [1] 0.0881 µM | [2] 0.0846 µM | [6] 0.286 µM | [8] 0.123 µM | [10] 0.584 µM | [11] 0.432 µM | [15] 0.301 µM | [16] 0.113 µM | [17] 0.0147 µM
inactive: [3] | [7] | [9] | [12] | [13] | [14]

COCc1nnc(-c2ccc[n+]([O-])c2)n1-c1c(Cl)c(Cl)cc2[nH]c(=O)c(=O)[nH]c12
not listed: [4] | [5] | [18] | [19] | [20]
inactive: all other assays above
